# RGS4-Gao reg = modulators of RGS4 binding to Galphao, primary screen, biochemical, multiplexed bead flow cytometry | Guanine nucleotide-binding protein G(o) subunit alpha (Homo sapiens), P09471 | actives lie on both sides | binding response (% of control), % at 10 µM | 220,000 tested, 0.33% active | AID 1415, 2008; in the data active = binding response below about 49% or above about 150%; inactive = in between;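 note: fluorescent Galphao activated with aluminum fluoride binding bead-coupled RGS4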
# Target sequence (P09471 whole entry, looked up): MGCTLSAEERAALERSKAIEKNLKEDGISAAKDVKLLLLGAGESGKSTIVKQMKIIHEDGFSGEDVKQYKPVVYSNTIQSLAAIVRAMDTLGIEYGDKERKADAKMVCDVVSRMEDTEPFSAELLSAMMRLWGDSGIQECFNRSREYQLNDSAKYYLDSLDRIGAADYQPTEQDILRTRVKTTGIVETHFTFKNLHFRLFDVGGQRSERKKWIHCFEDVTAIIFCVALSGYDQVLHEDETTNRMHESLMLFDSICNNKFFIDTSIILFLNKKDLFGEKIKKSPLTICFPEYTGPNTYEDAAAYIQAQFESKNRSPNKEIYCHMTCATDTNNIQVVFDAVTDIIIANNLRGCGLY
# RGS7-Gao = RGS7-Galphao binding modulators, primary screen, biochemical, multiplexed bead flow cytometry | Guanine nucleotide-binding protein G(o) subunit alpha (Homo sapiens), P09471 | actives lie on both sides | binding response (% of control), % at 10 µM | 220,000 tested, 0.35% active | AID 1439, 2008; in the data active = binding response below about 49% or above about 150%; inconclusive = no clear call, values can overlap the other calls; inactive = in between;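 note: fluorescent Galphao held in activated GDP-AlF4 state binding bead-coupled RGS7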
# Avidin bead fluor = green autofluorescence of compounds with avidin beads – biophysical, 488/530 nm, flow cytometry, artefact control, profiling panel; compound fluorescence 488/530 nm; stronger effect = higher value; fluorescence (KMESF) at 10 µM; 220,000 tested, 0.38% active; AID 1775, 2009; in the data active = fluorescence above about 47
# GSH fluor = compound fluorescence on glutathione beads, profiling panel, artefact control, biophysical, 488/530 nm, flow cytometry | GSH beads flow cytometry, compound fluorescence 488/530 nm; stronger effect = higher value | fluorescence (KMESF) at 10 µM | 190,000 tested, 0.25% active | AID 1776, 2009; in the data active = fluorescence above about 89;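 note: glutathione beads carrying GST-tagged Bcl family fusion proteins plus one bare bead set; values are compound well signal with DMSO vehicle wells as background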
# RGS16-Gao = modulators of RGS16 binding to Galphao, primary screen, biochemical, human proteins, multiplexed bead flow cytometry; binding response (% of control), % at 10 µM; 220,000 tested, 0.38% active; bead-based flow cytometry RGS16-Galphao binding, fluorescence; actives lie on both sides; Regulator of G-protein signaling 16 (Homo sapiens) + Guanine nucleotide-binding protein …; AID 1441, 2008;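 note: Galphao activated by GDP with aluminum fluoride before binding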
# RGS8-Gao = RGS8-Galphao binding modulators, primary screen, biochemical, multiplexed bead flow cytometry; response (percent of control binding), % at 10 µM; AID 1423, 2008; actives lie on both sides; Guanine nucleotide-binding protein G(o) subunit alpha (Homo sapiens), P09471; 220,000 tested, 0.34% active; in the data active = response below about 60% or above about 140%; inactive = in between;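 note: Galphao activated as the GDP aluminium fluoride complex binding bead-coupled RGS8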
# RGS4-Gao HTS = modulators of RGS–Galpha-o binding, primary screen, biochemical, multiplexed beads, flow cytometry, RGS4/7/8/16/19 | shares compounds with RGS16-Gao | multiplexed bead flow cytometry | RGS4–Galpha-o binding response, % at 10 µM | 1,600 tested, 99% active;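 note: fluorescently labeled Galpha-o bound to GDP with aluminium fluoride binding biotinylated RGS beads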
# Target sequence (P09471 whole entry, looked up): as above
# Target sequence (P49798 whole entry, looked up): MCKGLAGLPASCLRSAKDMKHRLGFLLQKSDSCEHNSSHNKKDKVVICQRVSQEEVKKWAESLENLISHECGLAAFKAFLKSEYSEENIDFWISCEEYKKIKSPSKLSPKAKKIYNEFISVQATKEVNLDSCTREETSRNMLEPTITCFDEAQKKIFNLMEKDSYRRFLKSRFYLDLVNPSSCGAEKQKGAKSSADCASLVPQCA
# Biotin-avidin = disruption of biotin probe capture by avidin, counter-screen for RGS protein interaction modulators, biochemical, flow cytometry, bead-based; shares compounds with RGS16-Gao; streptavidin beads, fluorescein-biotin binding; inhibition, % at 10 µM; 1,700 tested, under 10 active;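 active = inhibition above 50%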;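 note: median green fluorescence of gated singlet beads compared with DMSO control wells; 0% = DMSO wells and 100% = complete loss of bead fluorescence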
# RGS8-Gao confirm = RGS8-Galphao binding modulators, confirmation, biochemical, multiplexed bead flow cytometry, single concentration; shares compounds with RGS16-Gao; bead-based flow cytometry RGS8-Galphao binding, fluorescence; actives lie on both sides; binding response (% of control), % at 10 µM; 1,700 tested, 3% active; in the data active = binding response below about 72% or above about 130%; inactive = in between;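 note: Galphao activated as GDP AlF4 complex before binding bead RGS8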
# RGS7-Gao confirm = RGS7-Galphao binding modulators, confirmation, biochemical, multiplexed bead flow cytometry, single concentration. shares compounds with RGS16-Gao. bead-based flow cytometry RGS7-Galphao binding; actives lie on both sides. response (percent of control binding), % at 10 µM. 1,700 tested, 7.8% active. AID 1837, 2009; in the data active = response below about 75% or above about 130%; inactive = in between;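 note: fluorescent Galphao activated with GDP and aluminum fluoride binding bead-coupled RGS7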
# RGS16-Gao single = modulators of RGS16-Galphao protein binding, confirmation, biochemical, single concentration, multiplexed bead flow cytometry; shares compounds with RGS16-Gao; bead-based flow cytometry; actives lie on both sides; response (% of control binding), % at 10 µM; 1,700 tested, 4% active; AID 1838, 2009; in the data active = response below about 74% or above about 130%; inactive = in between;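 note: Galphao activated as the GDP aluminium fluoride complex binding bead-coupled RGS16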
# RGS4-Gao single = modulators of RGS4-Galphao protein binding, confirmation, biochemical, single concentration, multiplexed bead flow cytometry. shares compounds with RGS16-Gao. actives lie on both sides. binding response (% of control), % at 10 µM. 1,700 tested, 4% active; in the data active = binding response below about 74% or above about 130%; inactive = in between
# RGS19-Gao single = regulators of RGS19-Galphao binding, confirmation, biochemical, single point, multiplexed bead flow cytometry | response (percent of control binding), % at 10 µM | AID 1841, 2009 | shares compounds with RGS16-Gao | bead-based flow cytometry RGS19-Galphao binding; actives lie on both sides | 1,700 tested, 5% active; in the data active = response below about 50% or above about 160%; inactive = in between;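 note: 100% = no compound control and 0% = blank background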
# An asterisk follows results filed as active; ? = inconclusive; / = no result shown; + = active, no number; [ ] = remark or other dose. Hits are enriched below; roughly 1.2% of the tested compounds scored in any of these assays. Unless noted, the rule behind the calls is not given here.
SMILES,RGS4-Gao reg,RGS7-Gao,Avidin bead fluor,GSH fluor,RGS16-Gao,RGS8-Gao,RGS4-Gao HTS,Biotin-avidin,RGS8-Gao confirm,RGS7-Gao confirm,RGS16-Gao single,RGS4-Gao single,RGS19-Gao single
CC1CCN(S(=O)(=O)c2cccc(C(=O)NCc3cccs3)c2)CC1,102.1,100.2,7,28,104.3,100.2,/,/,/,/,/,/,/
CCC(C(=O)N1CCN(c2ccccn2)CC1)n1nc(C)n2c(cc3occc32)c1=O (centres undefined),101.7,100.0,39,27,101.4,99.9,/,/,/,/,/,/,/
Cc1cccc2sc(NC(=O)c3ccc(Cl)s3)nc12,99.5,100.6,7,21,100.7,100.4,/,/,/,/,/,/,/
CS(=O)(=O)N1CCN(C(=O)c2cccnc2)CC1,87.5,96.7,7,67,83.3,96.0,/,/,/,/,/,/,/
Cc1ccc(C(=O)NNC(=O)/C=C\C(=O)O)cc1,105.1,?,7,/,103.1,103.4,/,/,/,/,/,/,/
Cc1cc(C(=O)N2CCN(CCc3ccccc3)CC2)no1,226.7*[activator],223.8*[activator],/,30,303.4*[activator],172.3*[activator],/,0.6,92.7,58.0*,70.2*,73.3*,39.4*
CCOC(=O)N1CCC(NC(=O)c2cccnc2SC)CC1,/,/,/,17,/,/,/,1.1,100.7,99.7,103.5,102.2,110.6
CC(=O)N1CCN(S(=O)(=O)c2cccc(C(=O)OCC(=O)NC(=O)c3cccn3C)c2)CC1,111.8,108.0,6,15,184.9*[activator],124.9,111.8*,-2.1,93.0,81.1,91.2,88.0,83.5
O=C(C1CCN(S(=O)(=O)c2cccnc2)CC1)N1CCN(c2cccc(Cl)c2)CC1,35.4*,10.7*,1,25,62.4,26.6*,/,-0.9,99.2,99.2,101.0,99.1,95.1
O=C(CCC(=O)NNC(=O)COc1ccccc1)NCc1ccccc1,96.3,95.2,29,8,101.2,99.3,/,/,/,/,/,/,/
COc1ccccc1NC(=O)C1=C(C)NC(=O)NC1c1ccccc1F (centres undefined),99.1,104.2,13,21,101.6,97.8,/,/,/,/,/,/,/
O=C(CC1SC(=NCC2CCCO2)NC1=O)Nc1cccc2ccccc12 (centres undefined),10.8*,-5.8*,-5,9,-12.1*,6.6*,/,0.3,99.7,97.7,96.8,96.7,105.7
Oc1ccc(Nc2nc3ccccc3nc2Nc2ccc(O)cc2)cc1,165.0*[activator],161.0*[activator],80*,24,169.7,109.7,/,0.2,95.4,83.8,90.2,87.2,80.9
CSc1nnc(NC(=O)c2ccc(C)c(S(=O)(=O)N3CCOCC3)c2)s1,17.9*,13.6*,0,29,9.3*,12.0*,/,2.1,102.4,104.4,104.5,105.9,102.7
COc1ccc(NC(=O)c2ccccn2)cc1OC,87.1,84.2,12,9,91.2,93.7,/,/,/,/,/,/,/
CC12CCC(C1)C(C)(C)C2OC(=O)c1ccccc1C(=O)O (centres undefined),154.8*[activator],?,5,/,144.9,128.4,/,-1.4,92.9,89.6,91.6,91.8,107.1
Cc1cc([N+](=O)[O-])nn1CC(=O)NCCCn1ccnc1,146.6,269.1*[activator],103*,20,132.7,122.3,146.6*,-1.6,101.6,80.2,89.2,89.8,61.0
Cc1ccc(C(=O)COC(=O)CCCC(=O)Nc2cc(C(F)(F)F)ccc2Cl)cc1C,19.8*,12.0*,0,8,10.8*,25.6*,/,-1.1,99.7,96.2,99.4,98.9,87.6
O=C(NCc1ccccc1)c1ccc(C(=O)N(C2CCCCC2)C2CCCCC2)cc1,/,/,/,41,/,/,/,-0.9,93.0,86.4,89.7,92.9,85.7
Cc1cccc(C)c1NC(=O)CSC(=O)c1sc2ccccc2c1Cl,-6.1*,?,-1,/,-2.1*,22.2*,/,-1.2,98.7,96.9,97.2,99.8,92.2
CC(C)CN1C(=O)/C(=C(/C#N)C(=O)NC2CCCCC2)c2ccccc21,98.8,98.2,18,7,98.2,97.7,/,/,/,/,/,/,/
CCOC(=O)C(c1ccccc1)C(Nc1ccccc1)c1ccccn1 (centres undefined),92.6,?,6,/,91.4,95.2,/,/,/,/,/,/,/
Oc1ccc(N2CCN(C(c3cccnc3)c3nnnn3Cc3ccccc3)CC2)cc1 (centres undefined),-26.0*,-9.4*,-4,29,-25.9*,8.1*,/,-0.2,87.9,99.3,91.3,96.7,77.2
Oc1c(Br)cc(Br)cc1/C=N/N1CCN(Cc2ccccc2)CC1,112.1,171.8*[activator],107*,17,103.1,100.9,112.1*,-0.9,104.1,101.3,105.0,102.3,99.5
CC(C)CC(NC(=O)c1ccccc1)C(=O)OCC(=O)Nc1ccc(Br)cn1 (centres undefined),137.2,237.9*[activator],346*,36,120.0,91.6,137.2*,-1.1,96.4,93.6,93.3,93.9,101.2
CC(=O)Nc1ccc(S(=O)(=O)Nc2nc3ccccc3nc2-n2ccc(=NC(=O)c3ccc(F)cc3)cc2)cc1,97.2,?,10,15,100.5,100.5,/,/,/,/,/,/,/
CC(C(=O)OCc1nnc(-c2ccccc2)o1)N1C(=O)C2CCCCC2C1=O (centres undefined),86.6,95.0,8,12,84.4,93.9,/,/,/,/,/,/,/

# Bioassay records: PubChem, NMMLSC
